Integrin act MD = qHTS for Activators of Integrin-Mediated Alleviation for Muscular Dystrophy; alpha7betagal myoblasts, beta-gal FDG fluorescence, 48 h; Potency, µM (doses to about 38.3 µM), usual class: activators; 0.064% of 350,000 active; AID 624291, 2012; further: nearly all actives have a fitted effect of over 60% in size
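Alpha7betagal+/- myoblasts (passage 13) were plated 16-24 hr, then exposed to compounds (1:260 dilution of DMSO stock) for 48 hours at 37C. After MPER lysis, β-galactosidase reporter activity was read as FDG fluorescence (ex 480/em 540) after 30 minutes.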
Glioma ERSR ind = qHTS for Inducers of the Endoplasmic Reticulum Stress Response (ERSR) in Human Glioma: qHTS; 0.02% of 420,000 active; U87-MG GRP78 promoter luciferase reporter, 16 h; Potency, µM, most hits filed as activators; further: series mostly up to about 76 µM; nearly all actives have a fitted effect of over 35% in size
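ERSR induction read as luciferase luminescence (Bright-Glo, 10 min at room temperature) in stably transfected human U87-MG glioma cells exposed to compounds for 16 h, using GRP78 as sensor.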
ClpP mod = qHTS Assay for Activators of ClpP; Potency, µM (titrated, usually from 57.5 µM); ATP-dependent Clp protease proteolytic subunit (Bacillus subtilis (strain 168)), P80244; purified B. subtilis ClpP, FRET peptide cleavage, 20 min; 1.9% of 340,000 active; active means well fitted falling curve with a large enough effect; inconclusive means small, poorly fitted or top-dose-only effect; inactive means no such curve, though single readings can be large or run the other way; further: the source files actives as falling curves though it sought activators and does not explain the sign; nearly all actives have a fitted effect of over 65% in size
Target sequence (P80244 whole entry, looked up): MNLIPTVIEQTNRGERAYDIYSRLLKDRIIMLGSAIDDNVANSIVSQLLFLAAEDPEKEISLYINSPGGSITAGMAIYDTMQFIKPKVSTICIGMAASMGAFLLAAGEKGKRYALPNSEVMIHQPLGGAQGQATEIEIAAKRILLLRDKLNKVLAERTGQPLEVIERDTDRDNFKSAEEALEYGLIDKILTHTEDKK
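FRET quenching reversal measured ClpP activation: 10 microg/mL B. subtilis ClpP at pH 8 with the FRET-FV decapeptide, read at 430 nm after 320 nm excitation. The 20-min minus 0-min signal was scaled between DMSO/no-enzyme wells and ADEP (5.8 microM final).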
N370S GC mod = qHTS Assay for Inhibitors and Activators of N370S glucocerebrosidase as a Potential Chaperone Treatment of Gaucher Disease. N370S GC spleen homogenate, 4MU-glucoside fluorescence. Potency, µM (doses to about 59.4 µM), most hits filed as inhibitors. 0.092% of 330,000 active. AID 2101, 2009
Apoferritin bind = qHTS Assay for Identification of Novel General Anesthetics; Ferritin light chain (Equus caballus), P02791; apoferritin/1-aminoanthracene competitive binding, fluorescence; Potency, µM (titrated, usually from 77.5 µM), most hits filed as inhibitors; 0.074% of 350,000 active; further: nearly all actives have a fitted effect of over 20% in size
Target sequence (P02791 2-175 limits assumed): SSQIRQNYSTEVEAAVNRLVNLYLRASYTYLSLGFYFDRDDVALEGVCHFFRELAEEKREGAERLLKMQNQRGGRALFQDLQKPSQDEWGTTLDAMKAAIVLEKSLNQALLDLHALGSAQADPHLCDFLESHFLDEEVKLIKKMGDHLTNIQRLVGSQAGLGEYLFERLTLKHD
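Steps: apoferritin (10 uM) was premixed with half-saturated 1-AMA in PBS, compounds were pin-transferred, plates stood 10 min at room temperature, fluorescence was read at 380/535 nm, and curves were fitted with a Hill equation.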
CBFb RUNX1 block = qHTS Assay for Compounds Blocking the Interaction Between CBF-beta and RUNX1 for the Treatment of Acute Myeloid Leukemia; Potency, µM (titrated, usually from 59.8 µM), actives largely listed as inhibitors; AlphaScreen CBFb-His/RUNX1-biotin binding, biochemical; 230,000 tested, under 10 active; AID 1477, 2009
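Proteins preincubated together for 20 min at RT before compound addition; 15 min later, nickel and streptavidin beads were added and left 90 min prior to AlphaScreen measurement.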
Numbers stand for hits; . = inactive; ? = inconclusive; / = no result given. Shown is part of a subset that was picked to be rich in hits. Unless noted, the call rests on the fitted dose curve; in most records, active means well fitted curve in the direction sought with a large enough effect; inconclusive means small, poorly fitted or top-dose-only effect, or another doubt; inactive means no such curve, though single readings can be large; an effect the other way counts as inactive or inconclusive.

SMILES | Integrin act MD | Glioma ERSR ind | ClpP mod | N370S GC mod | Apoferritin bind | CBFb RUNX1 block
O=C(NCc1cccs1)Nc1ccc(Cl)cc1 | . | . | 20µM | . | . | .
Cc1ccc(S(=O)(=O)NCc2ccc(C(=O)N3CCc4ccccc4C3)cc2)cc1 | . | . | 28µM | . | . | .
COC(=O)c1cc2oc3ccccc3c2n1CC(=O)N1CCCc2ccccc21 | . | . | 8.9µM | . | . | .
CCOc1ccccc1OCC(=O)Nc1ccc(Cl)cc1Cl | ? | . | . | . | . | .
O=C(NCc1cccs1)c1cnc2ccccn2c1=O | . | . | 25µM | . | . | .
Cc1cc2c(cc1Cl)N(C(=O)Nc1ccc(Oc3cccnc3C)nc1)CC2 | / | . | / | / | / | /
COc1ccc(OC)c(/C=C/c2cc3ccccc3cn2)c1 | / | . | . | / | / | /
Cc1cc2c(c(=O)n1C)C(Cc1ccccc1)C(C#N)=C(N)O2 (stereo not drawn) | . | . | 28µM | . | . | .
Fc1ccccc1N1CCN(Cc2nnc(-c3ccc4c(c3)OCO4)o2)CC1 | / | . | 35µM | / | . | /
COc1ccc(C2Nc3ccccc3C(=O)N2Cc2ccco2)cc1COc1c(C)cccc1C (stereo not drawn) | / | . | . | / | / | /
Cc1c(C(=O)NCc2ccco2)cnn1-c1ncc2c(n1)-c1ccccc1CC2 | / | . | / | / | / | /
C(=C1c2ccccc2Oc2ccccc21)c1ccccc1 | / | . | . | / | / | /
CCOc1ncccc1C(=O)OCC(=O)Nc1ccc(-c2nc3ccc(C)cc3s2)cc1 | . | . | 3.5µM | . | . | .
Cc1c(Br)c(C(F)(F)F)nn1CC(=O)NCc1ccco1 | . | . | / | . | ? | .
CC1Sc2ccc(S(=O)(=O)CCC(=O)NCc3ccc(Cl)cc3)cc2NC1=O (stereo not drawn) | . | . | . | ? | . | /
CN(C)C(CNC(=O)c1ccco1)c1cccs1 (stereo not drawn) | . | . | 11µM | . | / | /
CC(C1=C(CCN(C)C)Cc2ccccc21)c1ccccn1 (stereo not drawn) | . | . | 32µM | / | / | /
CC(C)(CNC(=O)c1cnn(-c2ncc3c(n2)-c2ccccc2CC3)c1C1CC1)N1CCOCC1 | / | . | / | / | / | /
O=C(CSc1nnc(NC(=O)c2ccc3c(c2)OCO3)s1)NCc1ccco1 | . | . | 4.5µM | . | . | .
Clc1cccc(-c2cc3nc4c(c(N5CCOCC5)n3n2)CCCC4)c1 | ? | . | 32µM | . | . | .
C=CCn1c(SCC(=O)Nc2ccc(-c3nc4ccc(C)cc4s3)cc2)nnc1-c1ccccc1 | . | . | 16µM | . | . | .
O=C(COc1ccc2oc(-c3ccco3)cc(=O)c2c1)N1CCCCC1 | . | . | . | . | . | .
COc1cc2c(NC3CCN(C(C)C)CC3)nc(N3CCCN(C)CC3)nc2cc1OCCCN1CCCC1 | / | . | . | / | / | /
Cc1[nH]c2c(F)cccc2c1CC(=O)NCCN1Cc2ccccc2OC(C)C1 (stereo not drawn) | / | . | / | / | / | /
COc1ccccc1Oc1nc(-c2ccccc2)cc(C)c1S(C)(=O)=O | . | . | 25.1µM | . | ? | .
SMILES | Integrin act MD | Glioma ERSR ind | ClpP mod | N370S GC mod | Apoferritin bind | CBFb RUNX1 block
COc1ccccc1N1C(=O)c2ccccc2NC1C(OC)OC (stereo not drawn) | . | . | 22µM | . | . | .
CCN(CC)c1nc(N)c2c(N)nc(OC)cc2c1C#N | . | . | . | / | / | /
COc1cccc(CNC(=O)c2c(OC)cc(=O)n3c2CCN(C(=O)c2ccc(C)nc2)CC3)c1 | / | . | / | / | / | /
COc1cccc(C2OC(=O)c3ccccc3N2C(C)=O)c1OC(C)=O (stereo not drawn) | . | . | . | . | . | .
CCOC(=O)c1sc2nc(CC(=O)OC)nc(NCc3ccco3)c2c1C | . | . | 28.2µM | . | . | .
CCOC(=O)c1ccc(-n2c(N)c(C(=O)OC)c3nc4ccccc4nc32)cc1 | / | . | 2.8µM | / | . | /
COc1ccc(N2C(=O)[C@@H]3C[C@H]2CN3Cc2cccn2-c2ccccn2)cc1Cl | / | . | / | / | / | /
Cc1ccc(-n2nc(CO)c(C(=O)NC(C)CCCc3ccccc3)n2)cc1C (stereo not drawn) | / | . | 35.5µM | / | . | /
c1ccc(-c2ccc(-c3nc(-c4ccccn4)no3)cc2)cc1 | . | . | 25µM | / | ? | .
O=C(Nc1ccc2nsnc2c1)c1ccc2c(c1)OCO2 | . | . | ? | . | . | .
COc1ccccc1/C=c1/[nH]c(=O)/c(=C\c2ccccc2OC)[nH]c1=O | / | . | . | / | / | /
C[n+]1cccc(Br)c1 | / | . | . | / | / | /
CC(C)c1ccc(S(=O)(=O)c2nnn3c2nc(NCC2CCCO2)c2ccccc23)cc1 (stereo not drawn) | . | . | . | . | . | /
O=C(/C=C/c1ccccc1)CC(O)(c1ccccc1)C(F)(F)C(F)F (stereo not drawn) | . | 11µM | . | . | ? | .
Cc1ccc(-c2nnc3c4ccccc4c(C)nn23)cc1S(=O)(=O)N1CCN(C)CC1 | . | . | . | / | / | /
CCc1cc(=O)oc2cc(C)cc(OCc3nn[nH]n3)c12 | . | . | ? | . | . | .
CC1=C(C(=O)OCc2ccc3nsnc3c2)N2C(=O)[C@@H](NC(=O)OCc3ccc4nsnc4c3)[C@H]2SC1 | / | . | . | / | / | /
CC(CN1CCOCC1)C(Cc1ccccc1)(Cc1ccccc1)C(=O)N1CCCC1 (stereo not drawn) | / | . | / | / | / | /
COc1cc2c(C#N)c(N3CCOCC3)nc(N)c2c(N)n1 | . | . | 15.8µM | . | . | .
CCOc1ccc(-c2nnn(CC(=O)Nc3cc(OC)ccc3OC)n2)cc1OCC | . | . | . | . | . | .
CCN1CCN(CCCNC(=O)Cn2c(-c3cccs3)cc3cc(F)ccc32)CC1 | / | . | 18µM | / | . | /
COc1ccc(S(=O)(=O)N2CCCC2)cc1OC | . | . | / | . | . | /
CCCC1C(C#N)=C(N)Oc2cc(C)n(C)c(=O)c21 (stereo not drawn) | . | . | 32µM | . | . | .
CC(C)Sc1nc2ccccc2c(=O)[nH]1 | . | . | . | . | ? | .
